# Screens from PubChem.
# BJeLR lethal = BJeLR cell viability loss. inhibition, % (test concentration not listed). 300,000 tested, 0.17% active. BJeLR (HRASV12) viability, CellTiter-Glo ATP luminescence, 48 h; in the data active = inhibition above about 50%; inconclusive = no clear call, values can overlap the other calls
# Anthrax LF prot = anthrax lethal factor protease inhibition; P15917; multiplex microsphere protease cleavage assay, LF; inhibition, % at 10 µM; 360,000 tested, 0.12% active; also: plate controls were buffer without enzyme for full effect and enzyme alone for no effect
# 3CLpro inhibitor = SARS-CoV 3CLpro protease inhibition; P0C6X7; recombinant SARS-CoV 3CLpro, quenched FRET peptide cleavage; inhibition, % at 6 µM; 290,000 tested, 0.14% active; in the data active = inhibition above about 12%
# Autofluor counter = compound fluorescence in toxin protease inhibitor counterscreen; compound autofluorescence counterscreen, microsphere flow cytometry; stronger effect = higher value; 360,000 tested, 3.1% active; fluorescence intensity (concentration not given with the values); in the data active = fluorescence intensity above about 16000; inconclusive = no clear call, values can overlap the other calls
# BoNT F protease = inhibitors of Botulinum neurotoxin F light chain protease; Multiplex microsphere protease cleavage assay, flow cytometry; inhibition, % at 10 µM; 360,000 tested, 0.22% active; in the data active = inhibition above about 35%, passing the limit was not always enough; inconclusive = no clear call, values can overlap the other calls; also: plate controls were buffer without enzyme for full effect and enzyme alone for no effect
# BoNT A protease = blocks Botulinum neurotoxin A light chain protease. multiplex microsphere protease substrate cleavage, flow cytometry. inhibition, % at 10 µM. 360,000 tested, 0.17% active; also: plate controls were buffer without enzyme for full effect and enzyme alone for no effect
# An asterisk follows results filed as active; ? = inconclusive; / = not tested or not shown. This is a sample that favours compounds with a hit; in the whole collection about 3.6% have one here. Rule as the data show it, unless noted: active = inhibition above about 30%; inconclusive = no clear call, values can overlap the other calls; inactive = below that.
SMILES,BJeLR lethal,Anthrax LF prot,3CLpro inhibitor,Autofluor counter,BoNT F protease,BoNT A protease
CCOc1ccc(-c2nn(-c3ccccc3)cc2/C=C2\SC(=S)N(Cc3ccco3)C2=O)cc1,-2,14,2,2009,6,37*
CC(=C/c1ccco1)/C=N/NC(=O)Cc1cccn1C,-4,-3,1,2308,0,0
Cc1ccc(NCc2nnc(SCC(N)=O)o2)c(C)c1,2,-2,1,4508,-6,-1
CCSc1ncc(Cl)c(C(=O)Nc2ccccc2C)n1,-1,8,5,4089,6,0
COCCn1c(SCC(=O)NCCc2ccccc2)nnc1-c1ccco1,1,-1,-3,17231*,-3,-3
COCCNc1cc(C)nc2cc(-c3ccc(C)cc3)nn12,0,-1,-1,5635,-2,0
Cc1c(CNC2CCCC2)c(C(=O)O)c(C)n1Cc1ccccc1,-5,1,4,2505,-6,-1
CCOC(=O)CC(=O)Nc1ccccc1C(=O)O,9,1,2,2169,2,0
CCOC1(C(F)(F)F)NC(=O)N(Cc2ccc(OC)cc2)C1=O (configuration not stated),-5,-8,1,19545*,0,0
CC(C)NC(=S)N/N=C/c1ccc2c(c1)OCCO2,-5,-2,-7,2502,0,0
Nc1nnc(CC(=O)N/N=C/c2ccc(-c3ccc(Cl)cc3Cl)o2)s1,2,0,-1,5092,-7,0
CC(=O)c1cc(NC(=O)c2ccc(C)cc2)c(=O)oc1/C=C/N(C)C,7,-5,-2,4103,-9,0
COc1ccc(OC)c(N2C(=O)NC(=O)C3(Cc4cc(C)ccc4N(C)C3)C2=O)c1 (configuration not stated),0,-2,2,16331*,2,0
C1CCCN(CCCCN2CCCCCC2)CC1,6,-5,4,21776*,4,5
Cc1ccc2c(c1)N(Cc1ccccc1)C(=O)C(C)O2 (configuration not stated),/,-6,/,3856,-2,0
CC(C)(C)OC(=O)N1CC(O)CC1C(=O)OCC(=O)c1ccc(Cl)cc1 (configuration not stated),-13,-4,1,20684*,8,7
CCCNC(=O)Cn1c(=O)/c(=C\c2ccc(-c3cccc([N+](=O)[O-])c3)o2)s/c1=C\C(=O)C(C)(C)C,-17,16,-1,2727,12,33*
CCCCOC(=S)NC(=O)c1sc2ccccc2c1Cl,0,-2,-3,23574*,-1,-1
COC(=O)c1c(NC(=O)COC(=O)C2CCC2)sc(C)c1C,-9,1,/,5738,-6,2
Cc1cc(OCC(=O)Nc2cnn(CCCC(=O)O)c2)ccc1Cl,8,-3,-8,5580,1,1
O=C(Nc1cccc(Cl)c1)Nc1nnc(CSCCOc2ccc(Cl)cc2)s1,15,1,2,2093,-2,0
COC(=O)C(NC(=O)C(C)Oc1ccccc1)C(C)C (configuration not stated),-5,-6,-4,20348*,0,?
O=C(Nc1nnc(SCCC2OCCO2)s1)C1CC(=O)N(c2ccc(F)cc2)C1 (configuration not stated),-8,2,-1,6167,2,1
O=C1C2CC=C(Cl)CC2C(=O)N1CCC[n+]1ccccc1 (configuration not stated),-5,-1,0,19255*,2,?
Cc1cc2nc(/C=C/c3cccnc3)[nH]c2cc1C,53*,-12,3,3767,?,9
CN(C)C(=O)Cn1cc(S(=O)(=O)Cc2ccccc2)c2ccccc21,-3,-1,-4,5743,0,0
O=C1CN(c2ccccc2Cl)C(=O)CN1c1ccccc1Cl,0,-2,-7,23954*,-4,-1
C=CCNc1nnc(SC2CC(=O)N(c3ccc(OC)cc3)C2=O)s1 (configuration not stated),2,-6,5,17184*,-4,-3
O=C(CCCCCCC(=O)Nc1ccccc1)NO,72*,-1,/,4018,-3,0
